Legend:
Assay in all cases: log2 ratio of Biotin-Ahx-Ub-VS probe labelling (fragment/DMSO); higher = less target engagement (more negative = stronger competition), active = hit call of the paper (q ≤ 0.05, log2 ratio ≤ -1)
Conditions in all cases: compound concentration: 200 uM; treatment time: 3 h
USP19 = target: T1, USP19 (UniProt O94966)
T1 sequence (whole entry): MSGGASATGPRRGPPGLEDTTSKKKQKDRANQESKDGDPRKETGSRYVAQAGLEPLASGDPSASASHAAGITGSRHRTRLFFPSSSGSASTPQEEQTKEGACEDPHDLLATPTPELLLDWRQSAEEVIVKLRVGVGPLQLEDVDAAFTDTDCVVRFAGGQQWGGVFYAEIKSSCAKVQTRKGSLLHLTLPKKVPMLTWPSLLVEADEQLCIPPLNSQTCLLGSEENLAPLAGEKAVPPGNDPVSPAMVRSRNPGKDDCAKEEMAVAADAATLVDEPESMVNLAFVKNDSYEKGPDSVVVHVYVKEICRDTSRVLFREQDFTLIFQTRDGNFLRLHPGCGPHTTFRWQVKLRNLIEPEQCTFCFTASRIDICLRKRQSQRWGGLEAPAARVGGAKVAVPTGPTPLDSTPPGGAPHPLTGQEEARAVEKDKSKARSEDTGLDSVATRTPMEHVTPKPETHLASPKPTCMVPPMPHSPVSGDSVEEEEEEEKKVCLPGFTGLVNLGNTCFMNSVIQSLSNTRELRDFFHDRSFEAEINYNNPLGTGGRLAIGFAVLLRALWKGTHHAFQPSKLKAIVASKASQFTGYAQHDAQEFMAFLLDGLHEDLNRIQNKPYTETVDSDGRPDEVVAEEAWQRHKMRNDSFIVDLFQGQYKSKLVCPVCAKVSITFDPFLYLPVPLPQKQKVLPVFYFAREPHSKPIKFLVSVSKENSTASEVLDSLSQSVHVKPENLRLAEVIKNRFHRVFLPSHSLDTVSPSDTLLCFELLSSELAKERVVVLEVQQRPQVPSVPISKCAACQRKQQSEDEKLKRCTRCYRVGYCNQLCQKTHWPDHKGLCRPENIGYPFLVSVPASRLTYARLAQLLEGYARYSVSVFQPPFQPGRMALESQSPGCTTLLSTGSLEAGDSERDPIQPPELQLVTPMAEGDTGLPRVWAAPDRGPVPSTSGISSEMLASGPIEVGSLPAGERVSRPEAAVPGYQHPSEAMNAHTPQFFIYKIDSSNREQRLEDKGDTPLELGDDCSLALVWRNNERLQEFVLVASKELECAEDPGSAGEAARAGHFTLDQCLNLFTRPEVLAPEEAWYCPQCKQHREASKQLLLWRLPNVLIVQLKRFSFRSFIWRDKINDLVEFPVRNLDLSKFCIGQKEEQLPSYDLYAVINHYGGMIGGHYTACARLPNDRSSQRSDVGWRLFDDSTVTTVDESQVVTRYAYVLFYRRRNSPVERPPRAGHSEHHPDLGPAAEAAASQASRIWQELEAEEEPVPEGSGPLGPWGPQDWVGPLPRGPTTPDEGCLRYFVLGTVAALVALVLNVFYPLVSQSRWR
Procedure, shortened: (§1)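 Global-median-normalised Spectronaut label-free quantities were compared by unpaired t-test, and values are average log2 ratios of fragment over vehicle. Only proteins with ≥2 unique peptides were used. HEK293T lysate (495 µg per sample) was treated in triplicate with fragment at 200 µM or vehicle for 3 h and then with Biotin-Ahx-Ub-VS at 0.5 µM final for 1 h. Labelled DUBs were then NeutrAvidin-enriched, digested with LysC and trypsin, and run by diaPASEF LC-MS/MS.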

USP22 = target: T2, USP22 (UniProt Q9UPT9)
T2 sequence (whole entry): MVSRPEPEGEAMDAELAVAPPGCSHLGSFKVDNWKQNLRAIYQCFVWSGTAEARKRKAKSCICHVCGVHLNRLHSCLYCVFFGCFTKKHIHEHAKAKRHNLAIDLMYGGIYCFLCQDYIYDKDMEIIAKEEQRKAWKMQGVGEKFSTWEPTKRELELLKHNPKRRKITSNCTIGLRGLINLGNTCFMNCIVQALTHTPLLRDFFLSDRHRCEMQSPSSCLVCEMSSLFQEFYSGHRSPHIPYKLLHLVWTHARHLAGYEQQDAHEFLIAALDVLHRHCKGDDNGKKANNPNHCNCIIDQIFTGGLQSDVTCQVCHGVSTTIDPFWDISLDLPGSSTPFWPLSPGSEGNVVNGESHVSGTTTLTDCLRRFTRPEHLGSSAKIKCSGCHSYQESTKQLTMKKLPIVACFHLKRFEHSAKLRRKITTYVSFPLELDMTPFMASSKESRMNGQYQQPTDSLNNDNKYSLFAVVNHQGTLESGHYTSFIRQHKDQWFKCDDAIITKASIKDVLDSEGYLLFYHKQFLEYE
Procedure, shortened: as §1

USP24 = USP24 (UniProt Q9UPU5)
USP24, sequence (Q9UPU5 whole entry): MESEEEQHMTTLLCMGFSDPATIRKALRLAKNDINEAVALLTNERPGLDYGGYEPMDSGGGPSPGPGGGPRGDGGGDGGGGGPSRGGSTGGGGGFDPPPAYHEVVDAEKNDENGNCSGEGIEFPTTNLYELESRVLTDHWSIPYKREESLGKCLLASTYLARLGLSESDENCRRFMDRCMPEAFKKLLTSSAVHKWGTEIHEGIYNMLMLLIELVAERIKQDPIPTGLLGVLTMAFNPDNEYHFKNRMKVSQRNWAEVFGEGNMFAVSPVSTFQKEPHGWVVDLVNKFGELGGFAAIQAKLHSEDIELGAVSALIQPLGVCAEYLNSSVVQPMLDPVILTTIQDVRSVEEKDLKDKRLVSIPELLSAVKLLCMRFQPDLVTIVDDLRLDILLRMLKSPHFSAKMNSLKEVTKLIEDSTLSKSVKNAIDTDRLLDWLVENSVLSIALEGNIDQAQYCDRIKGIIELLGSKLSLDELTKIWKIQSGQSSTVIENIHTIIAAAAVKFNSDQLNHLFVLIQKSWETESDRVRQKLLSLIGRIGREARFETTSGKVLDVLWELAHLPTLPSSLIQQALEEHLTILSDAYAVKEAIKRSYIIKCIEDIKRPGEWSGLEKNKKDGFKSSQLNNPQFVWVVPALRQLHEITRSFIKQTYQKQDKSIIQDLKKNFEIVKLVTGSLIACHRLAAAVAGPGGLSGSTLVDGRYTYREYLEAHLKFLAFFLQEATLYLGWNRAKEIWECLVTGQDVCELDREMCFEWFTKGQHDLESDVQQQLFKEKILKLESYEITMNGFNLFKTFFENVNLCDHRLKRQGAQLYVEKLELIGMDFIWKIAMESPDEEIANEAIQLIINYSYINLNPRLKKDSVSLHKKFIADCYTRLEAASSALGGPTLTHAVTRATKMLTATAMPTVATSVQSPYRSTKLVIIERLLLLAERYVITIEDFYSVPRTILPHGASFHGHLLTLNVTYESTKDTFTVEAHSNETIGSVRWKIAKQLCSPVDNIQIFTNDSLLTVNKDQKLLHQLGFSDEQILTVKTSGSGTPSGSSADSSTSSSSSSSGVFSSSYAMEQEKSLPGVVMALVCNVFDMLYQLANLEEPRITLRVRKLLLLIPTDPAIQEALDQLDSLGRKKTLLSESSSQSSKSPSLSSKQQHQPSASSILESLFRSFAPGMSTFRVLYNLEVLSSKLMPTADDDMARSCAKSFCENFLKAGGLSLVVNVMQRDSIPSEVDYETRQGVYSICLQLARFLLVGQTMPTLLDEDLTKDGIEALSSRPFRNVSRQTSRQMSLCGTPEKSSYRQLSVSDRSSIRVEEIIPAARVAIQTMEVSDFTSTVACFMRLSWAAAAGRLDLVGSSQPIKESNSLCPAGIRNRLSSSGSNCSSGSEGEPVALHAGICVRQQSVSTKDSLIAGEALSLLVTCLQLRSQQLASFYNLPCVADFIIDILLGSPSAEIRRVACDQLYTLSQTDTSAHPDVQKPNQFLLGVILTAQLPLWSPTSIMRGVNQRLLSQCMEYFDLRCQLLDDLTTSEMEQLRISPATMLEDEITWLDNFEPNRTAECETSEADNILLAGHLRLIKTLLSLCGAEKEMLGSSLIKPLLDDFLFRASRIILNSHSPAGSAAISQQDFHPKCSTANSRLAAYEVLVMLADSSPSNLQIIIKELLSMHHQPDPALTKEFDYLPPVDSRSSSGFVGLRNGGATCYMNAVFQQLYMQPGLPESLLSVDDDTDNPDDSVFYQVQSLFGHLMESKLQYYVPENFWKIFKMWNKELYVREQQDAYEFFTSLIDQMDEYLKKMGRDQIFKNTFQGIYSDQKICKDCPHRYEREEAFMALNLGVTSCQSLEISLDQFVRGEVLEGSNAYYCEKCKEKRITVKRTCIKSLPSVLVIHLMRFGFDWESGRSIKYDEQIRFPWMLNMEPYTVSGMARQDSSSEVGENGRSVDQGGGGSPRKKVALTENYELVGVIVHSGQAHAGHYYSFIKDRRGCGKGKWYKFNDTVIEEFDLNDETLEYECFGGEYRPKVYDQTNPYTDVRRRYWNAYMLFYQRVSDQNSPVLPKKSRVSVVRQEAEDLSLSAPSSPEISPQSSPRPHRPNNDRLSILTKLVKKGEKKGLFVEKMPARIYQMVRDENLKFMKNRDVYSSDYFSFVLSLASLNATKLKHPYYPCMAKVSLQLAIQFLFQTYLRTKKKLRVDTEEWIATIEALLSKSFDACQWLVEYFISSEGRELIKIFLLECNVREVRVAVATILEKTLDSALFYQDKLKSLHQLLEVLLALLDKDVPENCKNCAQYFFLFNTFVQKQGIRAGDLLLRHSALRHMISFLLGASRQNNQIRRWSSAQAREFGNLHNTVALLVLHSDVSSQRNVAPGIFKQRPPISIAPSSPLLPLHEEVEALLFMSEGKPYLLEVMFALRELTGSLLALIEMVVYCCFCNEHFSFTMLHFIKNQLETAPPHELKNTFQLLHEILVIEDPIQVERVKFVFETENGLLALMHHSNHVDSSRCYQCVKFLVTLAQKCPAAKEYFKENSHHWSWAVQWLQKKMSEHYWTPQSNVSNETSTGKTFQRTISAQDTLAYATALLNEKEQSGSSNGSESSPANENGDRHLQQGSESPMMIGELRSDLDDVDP
Procedure, shortened: as §1

USP25 = target: T3, USP25 (UniProt Q9UHP3)
T3 sequence (whole entry): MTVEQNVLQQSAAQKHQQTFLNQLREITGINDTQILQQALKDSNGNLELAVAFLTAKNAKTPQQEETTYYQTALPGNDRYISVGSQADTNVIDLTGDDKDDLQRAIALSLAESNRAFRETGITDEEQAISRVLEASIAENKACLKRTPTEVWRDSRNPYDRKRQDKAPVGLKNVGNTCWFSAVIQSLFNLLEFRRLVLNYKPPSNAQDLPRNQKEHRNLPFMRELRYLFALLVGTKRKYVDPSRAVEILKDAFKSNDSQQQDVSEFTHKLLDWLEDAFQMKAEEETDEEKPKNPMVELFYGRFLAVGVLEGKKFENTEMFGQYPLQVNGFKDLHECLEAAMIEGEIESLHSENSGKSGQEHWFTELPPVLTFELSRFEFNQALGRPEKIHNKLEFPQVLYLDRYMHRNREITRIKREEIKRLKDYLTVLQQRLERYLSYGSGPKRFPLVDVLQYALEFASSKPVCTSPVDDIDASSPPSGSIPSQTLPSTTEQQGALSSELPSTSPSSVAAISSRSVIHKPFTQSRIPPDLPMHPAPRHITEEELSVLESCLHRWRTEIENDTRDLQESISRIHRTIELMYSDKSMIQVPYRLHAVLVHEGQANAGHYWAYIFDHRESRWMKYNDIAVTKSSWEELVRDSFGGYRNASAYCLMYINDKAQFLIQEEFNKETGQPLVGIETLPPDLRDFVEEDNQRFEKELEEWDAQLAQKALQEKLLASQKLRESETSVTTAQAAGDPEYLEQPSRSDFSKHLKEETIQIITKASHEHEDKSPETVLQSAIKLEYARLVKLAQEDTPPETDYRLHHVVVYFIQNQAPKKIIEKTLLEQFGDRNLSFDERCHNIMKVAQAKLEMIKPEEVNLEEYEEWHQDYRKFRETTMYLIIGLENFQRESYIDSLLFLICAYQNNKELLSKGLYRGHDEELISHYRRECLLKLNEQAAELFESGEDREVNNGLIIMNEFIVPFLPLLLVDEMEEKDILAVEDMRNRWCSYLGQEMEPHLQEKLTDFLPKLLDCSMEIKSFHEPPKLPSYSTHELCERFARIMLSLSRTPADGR
Procedure, shortened: as §1

USP28 = target: T4, USP28 (UniProt Q96RU2)
T4 sequence (whole entry): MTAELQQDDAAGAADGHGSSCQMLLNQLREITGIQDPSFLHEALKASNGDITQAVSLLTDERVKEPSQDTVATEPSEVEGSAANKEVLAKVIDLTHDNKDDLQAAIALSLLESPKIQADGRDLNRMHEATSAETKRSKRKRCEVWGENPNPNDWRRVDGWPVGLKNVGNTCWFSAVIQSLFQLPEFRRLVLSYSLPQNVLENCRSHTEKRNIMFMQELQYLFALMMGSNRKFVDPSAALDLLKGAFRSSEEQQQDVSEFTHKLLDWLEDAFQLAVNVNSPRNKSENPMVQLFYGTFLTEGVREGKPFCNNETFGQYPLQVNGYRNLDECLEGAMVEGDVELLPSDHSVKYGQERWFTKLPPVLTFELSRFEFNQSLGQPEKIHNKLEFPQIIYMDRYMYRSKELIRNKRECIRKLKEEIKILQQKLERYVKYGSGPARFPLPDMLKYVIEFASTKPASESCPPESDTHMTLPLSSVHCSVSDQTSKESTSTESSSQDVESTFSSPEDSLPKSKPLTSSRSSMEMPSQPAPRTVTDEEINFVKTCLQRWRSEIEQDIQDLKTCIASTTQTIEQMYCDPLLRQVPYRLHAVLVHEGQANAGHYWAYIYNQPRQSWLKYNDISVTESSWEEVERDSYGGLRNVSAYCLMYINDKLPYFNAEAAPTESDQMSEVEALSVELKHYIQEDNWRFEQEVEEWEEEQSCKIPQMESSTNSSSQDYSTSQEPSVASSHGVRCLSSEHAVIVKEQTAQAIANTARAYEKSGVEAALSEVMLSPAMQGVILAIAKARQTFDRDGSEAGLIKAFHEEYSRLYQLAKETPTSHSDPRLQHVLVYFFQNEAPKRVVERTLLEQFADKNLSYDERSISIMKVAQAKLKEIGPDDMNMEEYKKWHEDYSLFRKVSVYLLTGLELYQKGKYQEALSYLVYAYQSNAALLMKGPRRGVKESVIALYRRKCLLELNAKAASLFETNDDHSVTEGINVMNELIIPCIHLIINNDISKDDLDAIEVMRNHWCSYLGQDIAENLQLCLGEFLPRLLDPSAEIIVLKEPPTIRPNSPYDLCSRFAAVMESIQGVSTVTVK
Procedure, shortened: as §1

Measured: log2 ratio of Biotin-Ahx-Ub-VS probe labelling

Cc1ccc2nnc(CNC(=O)CCl)n2c1
inactive: USP19 -0.0329 | USP22 -0.259 | USP24 0.0887 | USP25 0.182 | USP28 -0.241

— the supplement of paper PMC11732987, “Enantioselective OTUD7B fragment discovery through chemoproteomics screening and high-throughput optimisation” (Communications Chemistry, 2025)
